{"source": "PubChem BioAssay", "note": "Some of the results follow. A number with no mark means an inactive call. Activity calls are given as the source filed them.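 Rule for the calls: active = inhibition reaching about 45% at 4 µM in either replicate (limit read from the data); inactive = the rest.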"}
{"assay": "lowers stimulated NF-kB luciferase signal in Jurkat – cell-based, luminescence, single concentration, T-cell NF-kB inhibitor project, confirmation (AID 435020);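 note: plate controls were PMA/ionomycin stimulated DMSO wells for no effect and unstimulated DMSO wells for full effect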", "details": "PMA/ionomycin-induced, 16 h, at 4 µM, hits give high values"}
{"compound": "Cn1c(-c2ccc(F)cc2)cc2onc(-c3ccccc3Cl)c2c1=O", "inhibition": "-96.3%"}
{"compound": "O=C(NC(Nc1nc2ccc([N+](=O)[O-])cc2s1)(C(F)(F)F)C(F)(F)F)c1ccccc1", "inhibition": "80.7% (active)"}
{"compound": "Cc1ccc2nc(-c3ccc(NC(=O)CN(C)S(=O)(=O)c4ccccc4)cc3)sc2c1", "inhibition": "-82.4%"}
{"compound": "CC(=O)Nc1ccc(Nc2c3ccccc3nc3ccccc23)cc1", "inhibition": "26.9%"}
{"compound": "Cc1ccc(NC(=O)c2csc3c2CCCC3)cc1", "inhibition": "-157%"}
{"compound": "COc1ccc(CC(=O)Nc2nc(-c3ccc(F)c(F)c3)cs2)cc1OC", "inhibition": "58.5% (active)"}
{"compound": "COc1ccc(C)c(Cn2c(-c3nonc3N)nc3ccccc32)c1", "inhibition": "44.8%"}
{"compound": "Oc1cccc(/C=N/Nc2ccc(Cl)nn2)c1O", "inhibition": "0.85%"}
{"compound": "c1cnc(N2CCN(c3ccc4ccccc4n3)CC2)nc1", "inhibition": "-107%"}
{"compound": "COc1ccc(-c2csc(Nc3ccccn3)n2)cc1", "inhibition": "16.1%"}
{"compound": "O=C(/C=C/c1ccc([N+](=O)[O-])o1)NNC(=O)c1ccc(F)cc1", "inhibition": "45.4%"}
{"compound": "COc1ccccc1NC(=O)C1=C(C)Nc2nc3ccccc3n2C1c1cccs1", "note": "(stereo unspecified)", "inhibition": "42.7%"}
{"compound": "Cc1ccc(O)c(NC(=O)COc2cc(C)ccc2C)c1", "inhibition": "0.55%"}
{"compound": "CCOc1cccc(/C=C/c2ccc3ccccc3n2)c1OC(C)=O", "inhibition": "-131%"}
{"compound": "CCCC(=O)Nc1nc2ccc(NC(=O)c3c(F)c(F)c(OC)c(F)c3F)cc2s1", "inhibition": "40.9% (active)"}
{"compound": "O=C(CSC(=S)N1CCCCC1)c1c(F)cccc1F", "inhibition": "-113%"}
